# Source: PubChem BioAssay (several laboratories)
# Most compounds without a hit are left out; they make up all but 12% or so of the library.
# ROMK primary: ROMK potassium channel modulators, primary screen, cell-based, thallium flux, MLSMR library | ATP-sensitive inward rectifier potassium channel 1 (Homo sapiens), P48048 | Tet-inducible ROMK, thallium flux fluorescence; actives lie on both sides | B-score at 10 µM | 130,000 compounds, 2% hits;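 active = signal ratio slope over the read window, or its plate-corrected B-score, at least 3 SD from the plate mean, either direction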;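 note: B-score of the F/F0 ratio slope over 7 to 12 s after thallium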
# Cl transport mod: KCC2 cotransporter modulators, thallium flux, primary screen, cell-based, HEK293 KCC2, FluoZin-2 fluorescence, MLSMR | Solute carrier family 12 member 5 (Homo sapiens), Q9H2X9 | KCC2 cells, thallium flux FluoZin-2 fluorescence | B-score of Tl+ flux slope (higher = more flux/activation; lower = inhibition) at 10 µM | 190,000 compounds, 2.2% hits | AID 1456, 2008;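 active = thallium flux slope and its plate-corrected score both differing from the plate sample mean at a set confidence after two filtering rounds, in either direction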;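 note: slope of fluorescence scaled to starting intensity during 10 to 20 s after thallium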
# Target sequence (Q9H2X9 whole entry, looked up): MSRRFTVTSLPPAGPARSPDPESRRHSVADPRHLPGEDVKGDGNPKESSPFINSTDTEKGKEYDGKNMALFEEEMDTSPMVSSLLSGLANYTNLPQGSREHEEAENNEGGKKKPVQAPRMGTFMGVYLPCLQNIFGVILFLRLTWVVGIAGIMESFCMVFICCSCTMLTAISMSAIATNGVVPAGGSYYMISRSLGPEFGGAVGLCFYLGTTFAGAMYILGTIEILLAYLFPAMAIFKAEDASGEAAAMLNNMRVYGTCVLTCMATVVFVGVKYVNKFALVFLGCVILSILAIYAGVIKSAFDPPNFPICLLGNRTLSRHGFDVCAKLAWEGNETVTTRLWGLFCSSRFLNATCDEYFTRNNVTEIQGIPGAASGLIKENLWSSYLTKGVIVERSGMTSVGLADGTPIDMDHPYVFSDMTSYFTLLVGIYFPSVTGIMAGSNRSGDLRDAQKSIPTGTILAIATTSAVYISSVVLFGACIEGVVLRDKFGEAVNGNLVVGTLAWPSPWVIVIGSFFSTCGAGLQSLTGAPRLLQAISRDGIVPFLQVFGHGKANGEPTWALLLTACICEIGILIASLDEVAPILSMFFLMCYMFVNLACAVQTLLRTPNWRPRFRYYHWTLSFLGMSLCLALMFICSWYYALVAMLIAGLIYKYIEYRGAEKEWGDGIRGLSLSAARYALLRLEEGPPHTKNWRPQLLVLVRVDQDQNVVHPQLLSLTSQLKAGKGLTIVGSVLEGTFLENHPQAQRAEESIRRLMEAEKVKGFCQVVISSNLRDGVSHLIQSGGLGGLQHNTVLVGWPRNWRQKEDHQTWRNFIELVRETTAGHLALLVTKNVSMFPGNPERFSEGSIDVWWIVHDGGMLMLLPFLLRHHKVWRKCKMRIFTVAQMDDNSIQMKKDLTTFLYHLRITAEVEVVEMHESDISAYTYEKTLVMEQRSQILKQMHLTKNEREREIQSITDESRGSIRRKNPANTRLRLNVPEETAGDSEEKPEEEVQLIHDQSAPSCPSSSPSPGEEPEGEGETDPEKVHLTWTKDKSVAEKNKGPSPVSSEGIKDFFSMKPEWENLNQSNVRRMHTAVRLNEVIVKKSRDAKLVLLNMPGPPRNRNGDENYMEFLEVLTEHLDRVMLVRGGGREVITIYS
# L major viab: Leishmania major promastigote growth inhibition, primary screen; inhibition, % at 10 µM; Leishmania major promastigotes, resazurin fluorescence viability; 200,000 compounds, 9% hits; in the data active = inhibition above about 50%;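 note: promastigotes grown with compound for 44 hours at 28 °C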
# INS promoter inh: inhibitors of insulin promoter-driven GFP, primary screen, imaging, TRM-6 cells (human fetal islet line), eGFP reporter, cell count. 130,000 compounds, 0.9% hits. AID 1273, 2008. reporter expression induced with tamoxifen. inhibition, % at 2 µM;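 active = inhibition above the mean plus 3 SD, with well images judged a real hit on visual review, cut at about 60% in these data, passing the limit was not always enough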
# Ins promoter up: insulin promoter activators in MIN6 cells, imaging, high-content screening, mouse beta cells | MIN6 insulin promoter-GFP reporter; active compounds read high | z-score at 5 µM | 190,000 compounds, 0.3% hits | AID 1625, 2009;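 active = z-score above 3 at 5 µM with at least 500 cells counted in the well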
# WT yeast gro inh: growth inhibition of WT strain, primary screen, mitochondrial fusion inhibitor project, WT and mutant strains, chemical genetic. 190,000 compounds, 2.1% hits. mitochondrial fusion phenotypic screen. inhibition, % at 10 µM; in the data active = inhibition above about 58%; tested in S. cerevisiae
# A number is an active result; n = inactive; x = no result given.
SMILES,ROMK primary,Cl transport mod,L major viab,INS promoter inh,Ins promoter up,WT yeast gro inh
CC(SCc1ccccc1)C(=O)N/N=C/c1cc2c(cc1Br)OCO2 (stereo not given),n,n,n,x,n,n
COc1ccc(-c2csc(NS(=O)(=O)c3ccc([N+](=O)[O-])cc3)n2)cc1,x,n,n,n,n,n
Cc1ccc(SCc2nc3ccccc3[nH]2)cc1,n,n,n,x,n,n
CC(=O)N1N=C(c2ccc(C)cc2)OC1c1ccc(Br)cc1 (stereo not given),x,n,n,n,n,63
CCOC(=O)c1cc(-c2ccccc2)sc1NC(=O)COC(=O)c1ccc(Cl)c(S(N)(=O)=O)c1,n,n,91,n,n,n
CC(=O)c1coc2ccc(OCCN3CCCCC3)cc12,n,x,91,n,x,n
O=C(N1CCCCCC1)n1c(Cc2ccccc2)nc2ccccc21,x,n,63.2,n,x,n
COc1cc(CNCCSc2nnnn2C)cc(Br)c1OCc1ccccc1,n,n,56,x,n,n
Fc1ccc(-c2nnc(CN3CCC(c4nc5ccccc5s4)CC3)o2)cc1,x,n,n,x,n,n
N#Cc1cccc(NC(=O)C2SC(=Nc3ccccc3)C(C(=O)N3CCOCC3)=C2N)c1 (stereo not given),n,n,54,n,n,n
Cn1c(SCC(=O)NCCc2ccc(S(N)(=O)=O)cc2)nc2ccccc2c1=O,n,n,n,x,n,n
COc1ccc(C(=O)Nc2nc3c(s2)CCCC3)cc1S(=O)(=O)N1CCCc2ccccc21,n,n,97,n,n,n
N#Cc1cccc(NC(=O)CSc2ccc3c4c(cccc24)C(=O)c2ccccc2-3)c1,-4.2,n,n,n,x,n
COc1ccc(CSCC(=O)NCCC(C)C)cc1,n,n,n,x,n,n
Cc1cc(C)c(S(=O)(=O)c2ccc(Cl)cc2C)c(Cl)n1,n,n,100.3,n,n,n
O=C(CN1CCN(CCC(=O)Nc2ccccc2F)CC1)Nc1ccc(Cl)cc1,n,n,n,x,n,n
CNC(=O)NC(=O)C(C)OC(=O)CCCSc1nc2ccccc2s1 (stereo not given),n,n,65,n,n,n
Cc1cc(N2CCN(C)CC2)nc2ccc(NC(=O)c3ccccc3F)cc12,n,n,n,n,n,n
Cc1nn(-c2ccccc2)c(C)c1C(=O)OCC(=O)NC12CC3CC(CC(C3)C1)C2,x,n,n,n,n,n
Cc1nc2ccccc2nc1OCC(=O)NCC(F)(F)F,x,n,58,n,n,n
Cc1cc(NC(=S)N(Cc2cccc(Br)c2)CC2CCC(C(=O)O)CC2)ccc1Cl (stereo not given),n,n,n,x,n,71
Cc1nc(N/N=C/c2ccc(O)cc2)c2cnn(-c3ccccc3)c2n1,n,n,67.5,88.9,n,n
CC(=O)c1cccc(NC(=O)c2onc(C)c2Cl)c1,x,n,n,x,n,n
CS(=O)(=O)N(Cc1ccc(C(=O)Nc2ccccc2Sc2ccccc2)cc1)c1ccccc1,x,n,n,n,n,n
COc1ccc(NC2=Nc3cccc4cccc2c34)cc1OC,n,n,n,n,n,n
SMILES,ROMK primary,Cl transport mod,L major viab,INS promoter inh,Ins promoter up,WT yeast gro inh
Cc1ccc(/C=N/n2c(-c3cccnc3)n[nH]c2=S)o1,x,n,x,x,n,x
Cc1cc(C)c2ccc(NN)nc2c1O,n,n,99,n,n,n
O=C(O)c1ccccc1C(=O)c1ccc2c(c1)N(Cc1ccc(Cl)c(Cl)c1)C(=O)CO2,n,n,100,n,n,63
Cc1nn(C)cc1/C=N/NC(=O)Cn1nnc(N)n1,x,n,x,x,n,x
Cc1nc2ccc(NC(=O)N(C)c3ccccc3)cc2s1,n,n,n,x,n,n
Cc1ccc(SCC(=O)O/N=C(\N)c2cccc([N+](=O)[O-])c2)cc1,x,x,n,n,n,59.1
CCOc1ccc(NC(=O)CCC(=O)N/N=C/c2ccc3c(c2)OCO3)cc1,n,n,n,x,x,n
CCCN(CCC)c1nc2ccccc2nc1C(C#N)C(=O)OC(C)COC (stereo not given),n,n,65.6,n,x,68.1
COc1ccc(-n2c(=S)[nH]c3cc(C(=O)Nc4ccc(OC)c(OC)c4)ccc3c2=O)cc1,n,n,n,n,n,n
CCn1c(=N)n(CC(=O)c2cccc([N+](=O)[O-])c2)c2ccccc21,n,n,n,n,n,n
O=C(Nc1nnc(SCC(=O)N2CCCc3ccccc32)s1)c1cccc2ccccc12,n,n,96,n,n,n
CCOc1ccc(C(=O)N2CCN(c3cnn(-c4ccccc4)c(=O)c3Cl)CC2)cc1,n,n,n,x,n,n
O=S(=O)(c1ccc(Br)cc1)c1cnc2ccccc2n1,x,n,84,n,n,n
COc1ccc(C(=O)Nc2cccc(-c3nc4ncccc4o3)c2C)cc1OC,n,x,n,n,n,n
CCCc1ccc(C2C3=C(CC(C)(C)CC3=O)NC3=C2C(=O)c2ccccc23)cc1 (stereo not given),n,n,88,n,n,n
CCc1ccc(C(=O)CSc2nc3ccccc3c(=O)[nH]2)cc1,n,n,98.1,n,n,n
COc1cc(NC(=O)COC(=O)/C=C/c2ccccc2Cl)cc(OC)c1,n,n,n,n,n,n
Cc1csc2ncc(C(=O)NCc3ccc4c(c3)OCO4)c(=O)n12,x,x,x,x,n,x
Cc1cc(/C=C\c2ccccc2)nc2ccccc12,n,n,n,x,n,71
O=Cc1ccccc1OCCOc1ccc([N+](=O)[O-])cc1,x,n,52,n,n,n
CCCCOc1ccc(CSC(CC(=O)O)C(=O)O)cc1 (stereo not given),n,n,n,n,n,n
O=C1CCCC(O)=C1C=Nc1ccc2c(c1)oc1ccccc12,x,n,n,n,n,n
CC1=NN(c2ccc(C)cc2C)C(=O)C1C(c1ccccc1)C1C(=O)N(c2ccc(C)cc2C)N=C1C (stereo not given),n,n,n,n,n,73
Brc1ccc(-c2nnc(-c3ccccc3)c(N3CCSCC3)n2)cc1,x,x,n,x,n,63
Fc1ccc(C(CCCn2nnc(-c3cccnc3)n2)c2ccc(F)cc2)cc1,x,n,n,n,n,61
O=S(Cc1ccc(Br)cc1)Cc1nnc(SCc2c(F)cccc2Cl)n1-c1ccccc1 (stereo not given),n,n,n,n,n,77
Cc1cc(C(=O)COC(=O)c2ccc(N)c([N+](=O)[O-])c2)c(C)n1-c1ccc2c(c1)OCO2,x,n,71,n,n,n
CNCc1cn2cc(Cl)ccc2n1,x,n,n,x,n,n
CCCCNC(=O)COC(=O)c1ccc(Cl)c(S(=O)(=O)N2CCCC2)c1,n,n,n,n,n,n
Cc1ccc(-n2c(-c3cc(-c4ccco4)[nH]n3)n[nH]c2=S)c(Br)c1,x,n,x,x,n,x
